Assay [1] in a line: BSK_4H_SRB: Viability Assessment in the BioMAP Diversity Plus: 4H Assay (AID 2283027).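 Further: cells exposed to compound for 24 h before staining.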 To be noted: primary human endothelial cells (HUVEC). Summed up:
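Cytotoxicity read-out in primary human endothelial cells: after 24 h compound exposure, cells were TCA-fixed (10%), stained with 0.1% SRB and absorbance taken at 560 nm. Values fitted in both directions relative to DMSO.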

A short description of assay [2]: BSK_BE3C_SRB: Viability Assessment in the BioMAP Diversity Plus: BE3C Assay (AID 2283028).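 On AC50: fitted both ways so AC50 may mark signal gain or loss versus DMSO.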 To be noted: primary human bronchial epithelial cells. A digest of the protocol: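 Overt cytotoxicity was assessed as total protein in confluent human primary bronchial epithelial cultures 24 h after chemical addition, using 0.1% sulforhodamine B staining read at 560 nm.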

Read-out in assay [3]: Thrombomodulin, THBD (gene 7056)
The assay is described as follows: BSK_3C_Thrombomodulin: BioMAP Diversity Plus: 3C Assay for Thrombomodulin Biomarker Activity (AID 2283029). To be noted: primary human endothelial cells (HUVEC); actives raise or lower the signal. Summed up: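 ELISA measurement of thrombomodulin on HUVEC surface 24 h after chemical dosing; activity fitted in both directions relative to DMSO vehicle.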

Read-out in assay [4]: Urokinase-type plasminogen activator receptor (uPAR), PLAUR (gene 5329)
The assay is described as follows: BSK_4H_uPAR: BioMAP Diversity Plus: 4H Assay for Urokinase-type plasminogen activator receptor (uPAR) Biomarker Activity (AID 2283030). Conditions: primary human endothelial cells (HUVEC); actives raise or lower the signal. A digest of the protocol: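 Chemicals are dosed onto human vascular endothelial primary cells (umbilical vein). After 24 h, uPAR is read by ELISA. Gain or loss of signal is fitted relative to DMSO.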

Read-out in assay [5]: Vascular endothelial growth factor receptor 2 (Homo sapiens) (UniProt P35968)
The assay is described as follows: BSK_4H_VEGFRII: BioMAP Diversity Plus: 4H Assay for Vascular endothelial growth factor receptor 2 (VEGFR2) Biomarker Activity (AID 2283031). To be noted: primary human endothelial cells (HUVEC); actives raise or lower the signal. Summed up: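 VEGFRII levels on human vascular endothelial primary cells were determined by ELISA at 24 hours post-dosing, with gain- or loss-of-signal fitted against DMSO controls.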

Read-out in assay [6]: Human Leukocyte Antigen - DR isotype (HLADR), HLA-DRA (gene 3122)
The assay is described as follows: BSK_BE3C_HLADR: BioMAP Diversity Plus: BE3C Assay for Human Leukocyte Antigen - DR isotype (HLADR) Biomarker Activity (AID 2283032). To be noted: primary human bronchial epithelial cells; actives raise or lower the signal. Summed up: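 Cell-surface HLA-DR ELISA readout at 24 h after dosing in the BE3C primary human lung bronchial epithelial system; gain or loss of signal against DMSO, with parallel sulforhodamine B staining of total protein for overt cytotoxicity.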

Read-out in assay [7]: Vascular cell adhesion molecule 1 (VCAM1), VCAM1 (gene 7412)
Nature of the assay: BSK_4H_VCAM1: BioMAP Diversity Plus: 4H Assay for Vascular cell adhesion molecule 1 (VCAM1) Biomarker Activity (AID 2283033).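 Further: cell-surface VCAM-1 protein measured by ELISA.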 Conditions: primary human endothelial cells (HUVEC); actives raise or lower the signal. Summed up: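 VCAM-1 ELISA read 24 h after chemical dosing of HUVEC in the BioMAP 4H system, with gain or loss of signal fitted relative to DMSO. Parallel SRB staining (560 nm) checked overt cytotoxicity.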

Read-out in assay [8]: Interferon-gamma inducible Protein 10 (IP10), CXCL10 (gene 3627)
Nature of the assay: BSK_BE3C_IP10: BioMAP Diversity Plus: BE3C Assay for Interferon-gamma inducible Protein 10 (IP10) Biomarker Activity (AID 2283034). Conditions: primary human bronchial epithelial cells; actives raise or lower the signal. Summed up: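 IP-10 quantified by ELISA in human primary bronchial epithelial cell cultures at 24 hours post-dosing. Gain or loss of signal fitted relative to DMSO; parallel SRB staining assessed overt cytotoxicity.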

Read-out in assay [9]: Monokine induced gamma interferon (MIG), CXCL9 (gene 4283)
Nature of the assay: BSK_BE3C_MIG: BioMAP Diversity Plus: BE3C Assay for Monokine induced gamma interferon (MIG) Biomarker Activity (AID 2283035). Conditions: primary human bronchial epithelial cells; actives raise or lower the signal. Summed up: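 ELISA quantified MIG after 24 h exposure of primary bronchial epithelial cultures, analysed in both directions relative to DMSO. Cytotoxicity tracked in parallel cultures by sulforhodamine B staining.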

Read-out in assay [10]: Transforming growth factor beta 1 (TGFb1), TGFB1 (gene 7040)
Nature of the assay: BSK_BE3C_TGFb1: BioMAP Diversity Plus: BE3C Assay for Transforming growth factor beta 1 (TGFb1) Biomarker Activity (AID 2283036;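 on outcome: TGF-b1 protein level measured by ELISA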). To be noted: primary human bronchial epithelial cells; actives raise or lower the signal. Summed up:
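ELISA readout of TGF-b1 from human lung bronchial epithelial primary cells, taken 24 h post-treatment. Gain or loss of signal fitted relative to DMSO baseline, with parallel SRB staining for overt cytotoxicity.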

Read-out in assay [11]: Plasminogen activator inhibitor-1 (PAI1), SERPINE1 (gene 5054)
The assay is described as follows: BSK_BE3C_PAI1: BioMAP Diversity Plus: BE3C Assay for Plasminogen activator inhibitor-1 (PAI1) Biomarker Activity (AID 2283037). To be noted: primary human bronchial epithelial cells; actives raise or lower the signal. A digest of the protocol:
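PAI-1 was measured by ELISA in human primary bronchial epithelial cultures 24 h after chemical dosing, with cytotoxicity checked by SRB total-protein staining in parallel cultures. Activity was fitted in both directions relative to DMSO.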

Read-out in assay [12]: urokinase plasminogen activator (uPA), PLAU (gene 5328)
The assay is described as follows: BSK_BE3C_uPA: BioMAP Diversity Plus: BE3C Assay for urokinase plasminogen activator (uPA) Biomarker Activity (AID 2283038).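 On outcome: uPA protein level quantified by ELISA in cell cultures; uPA read one day after compound addition.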 To be noted: primary human bronchial epithelial cells; actives raise or lower the signal. A digest of the protocol:
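Measured by ELISA: uPA from human primary bronchial epithelial cells 24 h after chemical treatment. Values derive from bidirectional curve fitting with DMSO serving as negative control. Total protein by SRB staining in parallel wells flagged overt cytotoxicity.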

Read-out in assay [13]: Urokinase-type plasminogen activator receptor (uPAR), PLAUR (gene 5329)
The assay is described as follows: BSK_BE3C_uPAR: BioMAP Diversity Plus: BE3C Assay for Urokinase-type plasminogen activator receptor (uPAR) Biomarker Activity (AID 2283039).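 On outcome: cells exposed to compound for one day before measurement.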 Conditions: primary human bronchial epithelial cells; actives raise or lower the signal. A digest of the protocol:
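uPAR levels were measured by ELISA after 24 h compound treatment of primary human bronchial epithelial cells, fitted in both directions relative to DMSO. Parallel SRB staining served as the cytotoxicity read-out.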

Read-out in assay [14]: Interleukin-6 (IL6), IL6 (gene 3569)
Nature of the assay: BSK_CASM3C_IL6: BioMAP Diversity Plus: CASM3C Assay for Interleukin-6 (IL6) Biomarker Activity for (AID 2283040). To be noted: primary human coronary artery smooth muscle cells; actives raise or lower the signal.

Read-out in assay [15]: Tissue plasminogen activator (tPA), PLAT (gene 5327)
Nature of the assay: BSK_BE3C_tPA: BioMAP Diversity Plus: BE3C Assay for Tissue plasminogen activator (tPA) Biomarker Activity (AID 2283041).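 On outcome: tPA level quantified by ELISA one day after compound addition.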 Conditions: primary human bronchial epithelial cells; actives raise or lower the signal. Summed up:
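tPA measured by ELISA 24 h after dosing human primary bronchial epithelial cells (BE3C system). Changes in either direction were fitted against DMSO. Parallel cultures were stained with SRB to flag overt cytotoxicity.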

Read-out in assay [16]: Interleukin-8 (IL8), CXCL8 (gene 3576)
Nature of the assay: BSK_CASM3C_IL8: BioMAP Diversity Plus: CASM3C Assay for Interleukin-8 (IL8) Biomarker Activity (AID 2283042).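 Further: IL-8 protein level quantified by ELISA.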 To be noted: primary human coronary artery smooth muscle cells; actives raise or lower the signal.

Read-out in assay [17]: Human Leukocyte Antigen - DR isotype (HLADR), HLA-DRA (gene 3122)
Nature of the assay: BSK_CASM3C_HLADR: BioMAP Diversity Plus: CASM3C Assay for Human Leukocyte Antigen - DR isotype (HLADR) Biomarker Activity (AID 2283043).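 Further: cell-surface HLA-DR protein level quantified by ELISA.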 To be noted: primary human coronary artery smooth muscle cells; actives raise or lower the signal.

Read-out in assay [18]: Macrophage colony-stimulating factor (MCSF), CSF1 (gene 1435)
Nature of the assay: BSK_CASM3C_MCSF: BioMAP Diversity Plus: CASM3C Assay for Macrophage colony-stimulating factor (MCSF) Biomarker Activity (AID 2283044).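 Further: M-CSF protein amount quantified by ELISA after 24 h exposure.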 To be noted: primary human coronary artery smooth muscle cells; actives raise or lower the signal.

Read-out in assay [19]: Low-density lipoprotein receptor (LDLR), LDLR (gene 3949)
The assay is described as follows: BSK_CASM3C_LDLR: BioMAP Diversity Plus: CASM3C Assay for Low-density lipoprotein receptor (LDLR) Biomarker Activity (AID 2283045).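 Further: LDLR protein level on the cell surface quantified by ELISA.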 Conditions: primary human coronary artery smooth muscle cells; actives raise or lower the signal.

Read-out in assay [20]: Monocyte Chemoattractant Protein-1 (MCP1), CCL2 (gene 6347)
Nature of the assay: BSK_CASM3C_MCP1: BioMAP Diversity Plus: CASM3C Assay for Monocyte Chemoattractant Protein-1 (MCP1) Biomarker Activity (AID 2283046).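 Further: MCP-1 level quantified by ELISA 24 h after dosing.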 To be noted: primary human coronary artery smooth muscle cells; actives raise or lower the signal.

Active and inactive are the calls of the source. How the source made its calls: active means hit-call score of the fitted dose curve at least 0.9, where 1 is the maximum; inactive means score below 0.9.

As to `O=C1CCCCC1`, the outcome in assay [1], in assay [2], in assay [3], in assay [4], in [5] and in assay [6] was inactive. Moreover, the outcome in assay [7], in assay [8], in assay [9], in assay [10], in assay [11] and in assay [12] was inactive. Also, the outcome in [13], in assay [14], in [15], in assay [16], in assay [17] and in assay [18] was inactive. The outcome in [19] and in assay [20] was inactive.

Regarding `CC(C)NCC(O)c1ccc(O)c(O)c1` (stereo not given), the outcome in assay [1], in assay [2], in assay [3], in assay [4], in assay [5] and in assay [6] was inactive. The result in [7], in [8], in [9], in assay [10], in assay [11] and in assay [12] was inactive. Further, the result in assay [13], in assay [14], in assay [15], in [16], in [17] and in assay [18] was inactive. For the same molecule, the result in [19] and in [20] was inactive.

As for `CCCCOC(=O)CCCCC(=O)OCCCC`, the result in [1], in assay [2], in [3], in assay [4], in [5] and in assay [6] was inactive. Besides, the result in [7], in assay [8], in [9], in assay [10], in [11] and in [12] was inactive. Also, the outcome in assay [13], in assay [14], in [15], in assay [16], in assay [17] and in assay [18] was inactive. For the same molecule, the outcome in [19] and in assay [20] was inactive.

Take `CC(C)COC(=O)CCCCC(=O)OCC(C)C`: the result in [1], in assay [2], in assay [3], in [4], in assay [5] and in [6] was inactive. Besides, the result in [7], in [8], in assay [9], in [10], in assay [11] and in [12] was inactive. Further, the outcome in [13], in assay [14], in assay [15], in assay [16], in [17] and in [18] was inactive. Further, the outcome in assay [19] and in assay [20] was inactive.

On to `CCCCc1nc2cccnc2n1Cc1ccc(-c2ccccc2-c2nnn[nH]2)cc1`, for which the result in [1], in assay [2], in assay [3], in [4], in assay [5] and in assay [6] was inactive. The outcome in assay [7], in assay [8], in assay [9], in assay [10], in [11] and in assay [12] was inactive. Moreover, the result in assay [13], in assay [14], in assay [15], in [16], in assay [17] and in assay [18] was inactive. The result in assay [19] and in [20] was inactive.

Take `O=C(N[C@@H](c1ccccc1)[C@@H]1CCCCN1)c1cccc(C(F)(F)F)c1Cl`: the result in [1], in assay [3], in assay [4], in [5], in assay [7] and in [14] was inactive. Besides, the result in assay [16], in assay [17], in assay [18] and in [20] was inactive. In addition, the AC50 (in general, the concentration at which the activity in the assay is half-maximal) was 34.3 µM (active) in assay [2]; 33.2 µM (active) in assay [6]; 33.5 µM (active) in assay [8]; 34.7 µM (active) in [9]; 36.7 µM (active) in assay [10]; 32.4 µM (active) in assay [11]. In addition, the AC50 in assay [12] is 28.7 µM (active); in [13], 33.3 µM (active); in [15], 24 µM (active); in [19] it was 15.4 µM (active).
